In publication PMC11062922 (Nature Chemical Biology, 2023) one finds IC50 and potency estimated from few doses data, which are given here for 5 compounds.

Assay [1] relates to PKN3. The settings on record: hek293t cells.
In assay [2] the test system is CSNK2A1;CSNK2A3. The arrangement: species or system human, MV4-11 + K-562 + COLO205 + SK-N-BE2 + OVCAR-8. Conditions: read-out: apparent Kd, compound concentrations: 100 nM and 1000 nM (sheet 'Samples'), n = 1.
Assay [3] concerns CSNK2A2. The arrangement: species or system human, MV4-11 + K-562 + COLO205 + SK-N-BE2 + OVCAR-8. Conditions: read-out: apparent Kd, compound concentrations: 100 nM and 1000 nM (sheet 'Samples'), n = 1.
Assay [4] relates to AAK1. The arrangement: species or system human, MV4-11 + K-562 + COLO205 + SK-N-BE2 + OVCAR-8. The settings on record: read-out: apparent Kd, compound concentrations: 100 nM and 1000 nM (sheet 'Samples'), n = 1.
For assay [5], the system named is BMP2K. The arrangement: species or system human, MV4-11 + K-562 + COLO205 + SK-N-BE2 + OVCAR-8. Conditions: read-out: apparent Kd, compound concentrations: 100 nM and 1000 nM (sheet 'Samples'), n = 1.
In assay [6] the test system is FLT4. More on the design: species or system human, MV4-11 + K-562 + COLO205 + SK-N-BE2 + OVCAR-8. Conditions: read-out: apparent Kd, compound concentrations: 100 nM and 1000 nM (sheet 'Samples'), n = 1.
The subject of assay [7] is GAK. The arrangement: species or system human, MV4-11 + K-562 + COLO205 + SK-N-BE2 + OVCAR-8. Conditions: read-out: apparent Kd, compound concentrations: 100 nM and 1000 nM (sheet 'Samples'), n = 1.
Assay [8] relates to GSK3A. More on the design: species or system human, MV4-11 + K-562 + COLO205 + SK-N-BE2 + OVCAR-8. The settings on record: read-out: apparent Kd, compound concentrations: 100 nM and 1000 nM (sheet 'Samples'), n = 1.
For assay [9], the system named is GSK3B. The arrangement: species or system human, MV4-11 + K-562 + COLO205 + SK-N-BE2 + OVCAR-8. The settings on record: read-out: apparent Kd, compound concentrations: 100 nM and 1000 nM (sheet 'Samples'), n = 1.
Assay [10] has as its system PAK4. The arrangement: species or system human, MV4-11 + K-562 + COLO205 + SK-N-BE2 + OVCAR-8. The settings on record: read-out: apparent Kd, compound concentrations: 100 nM and 1000 nM (sheet 'Samples'), n = 1.
Assay [11] concerns PKN3. The arrangement: species or system human, MV4-11 + K-562 + COLO205 + SK-N-BE2 + OVCAR-8. Conditions: read-out: apparent Kd, n = 1.
Assay [12] deals with PRKAG1. More on the design: species or system human, MV4-11 + K-562 + COLO205 + SK-N-BE2 + OVCAR-8. The settings on record: read-out: apparent Kd, compound concentrations: 100 nM and 1000 nM (sheet 'Samples'), n = 1.
Assay [13] concerns the target Q6ZSR9 (human, UniProt Q6ZSR9). More on the design: species or system MV4-11 + K-562 + COLO205 + SK-N-BE2 + OVCAR-8. The settings on record: read-out: apparent Kd; compound concentrations: 100 nM and 1000 nM (sheet 'Samples'), CATDS: 2.6002877269984698E-2; n = 1.
Assay [14] deals with SIK2. More on the design: species or system human, MV4-11 + K-562 + COLO205 + SK-N-BE2 + OVCAR-8. The settings on record: read-out: apparent Kd, compound concentrations: 100 nM and 1000 nM (sheet 'Samples'), n = 1.
Assay [15] deals with CLK1. More on the design: species or system human, MV4-11 + K-562 + COLO205 + SK-N-BE2 + OVCAR-8. The settings on record: read-out: apparent Kd; compound concentrations: 100 nM and 1000 nM (sheet 'Samples'), CATDS: 4.6708282192626498E-3; n = 1.
Assay [16] deals with CLK4. More on the design: species or system human, MV4-11 + K-562 + COLO205 + SK-N-BE2 + OVCAR-8. Conditions: read-out: apparent Kd; compound concentrations: 100 nM and 1000 nM (sheet 'Samples'), CATDS: 3.9570541670233801E-3; n = 1.
The test system of assay [17] is MELK. More on the design: species or system human, MV4-11 + K-562 + COLO205 + SK-N-BE2 + OVCAR-8. Conditions: read-out: apparent Kd; compound concentrations: 100 nM and 1000 nM (sheet 'Samples'), CATDS: 3.6400689102280299E-3; n = 1.
Assay [18] concerns NUAK1. More on the design: species or system human, MV4-11 + K-562 + COLO205 + SK-N-BE2 + OVCAR-8. The settings on record: read-out: apparent Kd; compound concentrations: 100 nM and 1000 nM (sheet 'Samples'), CATDS: 3.5163912979630598E-3; n = 1.
For assay [19], the system named is PKN1. The arrangement: species or system human, MV4-11 + K-562 + COLO205 + SK-N-BE2 + OVCAR-8. Conditions: read-out: apparent Kd; compound concentrations: 100 nM and 1000 nM (sheet 'Samples'), CATDS: 4.0652178532190096E-3; n = 1.
Assay [20] relates to RET. More on the design: species or system human, MV4-11 + K-562 + COLO205 + SK-N-BE2 + OVCAR-8. The settings on record: read-out: apparent Kd; compound concentrations: 100 nM and 1000 nM (sheet 'Samples'), CATDS: 4.7446456770992903E-3; n = 1.

Read-outs that look alike come from different tables or passages of the source.
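Throughout, for IC50: NanoBRET target engagement in HEK293T cells transiently expressing full-length PKN3 with C-terminal NanoLuc, displacement of fluorescent tracer K5 (500 nM), BRET read after 2 h equilibration at 37 °C.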

Q6ZSR9, sequence (Q6ZSR9 whole entry, looked up): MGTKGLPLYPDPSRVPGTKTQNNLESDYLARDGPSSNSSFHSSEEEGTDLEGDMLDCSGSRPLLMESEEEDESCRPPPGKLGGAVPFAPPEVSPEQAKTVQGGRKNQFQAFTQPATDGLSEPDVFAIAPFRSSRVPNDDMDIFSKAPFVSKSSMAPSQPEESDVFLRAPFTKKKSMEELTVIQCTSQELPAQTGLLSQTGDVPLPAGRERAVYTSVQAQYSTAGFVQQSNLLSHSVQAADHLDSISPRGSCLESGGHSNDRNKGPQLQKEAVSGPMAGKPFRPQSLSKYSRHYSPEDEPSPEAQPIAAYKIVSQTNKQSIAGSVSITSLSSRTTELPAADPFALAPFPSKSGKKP

Consider LY3009120, for which the IC50 in assay [1] (read-out: Average, SD, n = 4) worked out at 513 nM; in assay [1] (read-out: Rep 1) it was 538 nM; in assay [1] (read-out: Rep 2) it was 1230 nM; in assay [1] (read-out: Rep 3), 112 nM; in assay [1] (read-out: Rep 4), 173 nM.

For the compound `COc1cc(Nc2ncc3c(C)nc(-c4cc5ccccc5[nH]4)n3n2)cc(OC)c1OC` [GW869516X], the potency estimated from few doses was 78.3 nM in [2] (CATDS: 0.461357463552929) and 55.8 nM in [3] (CATDS: 0.54570756078054605).

For the compound `CN(c1ccc(NC(=O)N2CCN(CCCN3CCOCC3)CC2)cc1)c1ccnc(Nc2ccc(CS(C)(=O)=O)cc2)n1.Cl` [GW830899A], the potency estimated from few doses in assay [4] (CATDS: 3.8742372830354199E-2) is 411 nM; in [5] (CATDS: 2.31268992433276E-2), 1070 nM; in assay [2] (CATDS: 1.98938138742078E-2), 1550 nM; in assay [3] (CATDS: 2.19439033786193E-2), 1210 nM; in assay [6] (CATDS: 1.9888583471378E-2), 1550 nM; in assay [7] (CATDS: 3.3242042513279398E-2), 528 nM. For the same compound, the potency estimated from few doses in assay [8] (CATDS: 3.3329188882870099E-2) was 525 nM; in assay [9] (CATDS: 2.6554458888549098E-2), 796 nM; in assay [10] (CATDS: 2.0205846564267299E-2), 1490 nM; in assay [11] (compound concentrations: 100 nM and 1000 nM (sheet 'Samples'), CATDS: 1.8045605554117099E-2), 2080 nM; in assay [12] (CATDS: 2.3560969184091798E-2), 1020 nM; in [13], 831 nM. Moreover, in assay [14] (CATDS: 2.0988983059189802E-2), the potency estimated from few doses was 1350 nM.

Regarding `Cn1ncc2c(N)ncnc21` [SKF-18267], the potency estimated from few doses in assay [4] (CATDS: 4.0309487407882601E-3) is 1310 nM; in [5] (CATDS: 3.9456431934801499E-3), 1380 nM; in assay [15], 936 nM; in [16], 1370 nM; in assay [2] (CATDS: 3.9180257487408596E-3) it was 1410 nM; in [6] (CATDS: 3.68265662419527E-3), 1670 nM. Also, the potency estimated from few doses in [7] (CATDS: 4.6125077933925696E-3) is 961 nM; in assay [8] (CATDS: 6.4966954074714102E-3), 507 nM; in [9] (CATDS: 6.1120630546354802E-3), 562 nM; in assay [17] it was 1720 nM; in [18] it was 1910 nM; in [10] (CATDS: 4.003241038036E-3), 1330 nM. Moreover, the potency estimated from few doses in [19] is 1280 nM; in assay [12] (CATDS: 6.4543335305036397E-3) it was 512 nM; in assay [20], 906 nM; in assay [14] (CATDS: 4.9685571215498103E-3), 824 nM.

As for `Cl.ON=C1CCc2cc(-c3nc(C4CCNCC4)[nH]c3-c3ccncc3)ccc21` [SB-614067-R], the potency estimated from few doses in assay [11] (compound concentrations:100 nM and 1000 nM (sheet 'Samples')) is 125 nM. Further, the IC50 in [1] (read-out: Average, SD, n = 4) was determined as 22900 nM; in [1] (read-out: Rep 1), 19100 nM; in assay [1] (read-out: Rep 2) it was 20600 nM; in assay [1] (read-out: Rep 3), 50100 nM; in [1] (read-out: Rep 4) it was 1840 nM.
